Results published in PubChem BioAssay (NCI).
Compounds without any hit were thinned out: in the full panel of roughly 83,000, 20% have a hit.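 Values shown are percent growth following 48 h exposure of cells in 96-well plates to a single concentration of compound; below 10 was considered active.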 The source made the active and inactive calls.

Tested on: SNB-19 CNS
Test: NCI-60 one-dose screen, 48 h (100 = growth as untreated, 0 = no growth, -100 = all killed)
Settings: 10 µM unless noted

Row | Structure (SMILES) | growth
1 | COc1ccc(-c2nn(-c3ccc(NC(=O)c4cc(C(F)(F)F)cc(C(F)(F)F)c4)cc3)cc2-c2ccncc2)cc1Cl | 85.7% (inactive)
2 | Cc1cccc(NCS(=O)(=O)O)c1 | 101% (inactive)
3 | O=C(O)c1ccccc1C(=O)c1ccc(I)cc1 | 110% (inactive)
4 | CC1(C)CC(=O)C2=C(C1)OC1=C(C(=O)CC(C)(C)C1)C2c1ccc(OCc2cn(-c3ccc(F)cc3F)nn2)cc1 | 99.9% (inactive)
5 | CC(C)(CCN=C(N)Nc1ccccn1)c1ccc(C(F)(F)F)cc1 | 37.2% (inactive)
6 | CC(=O)c1cc2c(c(O)c1C)C(=O)C(=O)c1c(O)cccc1-2 | -85.9% (active)
7 | O=C(Nc1ccc(F)cc1)Nc1ccc(Cl)c([N+](=O)[O-])c1 | 21.5% (inactive)
8 | C#C[C@H](O)/C=C/CCCCCCC#C[C@H](O)CC[C@@H](O)C#CCCCCCC/C=C/[C@@H](O)C#C | 101% (inactive)
9 | O=C(Nc1ccc(-n2cc(-c3ccncc3)c(-c3ccc(O)c(Cl)c3)n2)cc1)c1ccc(Cl)c(C(F)(F)F)c1 | 40.2% (inactive)
10 | Cc1nccc2c3ccc(OCc4cn(Cc5ccc(Br)cc5)nn4)cc3n(CCCc3ccccc3)c12 | 47.3% (inactive)
11 | NCC(=O)NS(=O)(=O)OC[C@H]1O[C@@H](n2cnc3c(N)ncnc32)[C@H](O)[C@@H]1O | -6.06% (active)
12 | C[C@H]1C=C(C[C@@H](O)CC#CC#CCCCCC[C@@H](O)[C@H]2CCC(=O)O2)C(=O)O1 | 102% (inactive)
13 | CN1CCN(C(=O)/C=C/c2ccc([N+](=O)[O-])o2)CC1 | 98% (inactive)
14 | OCc1cnccc1NC12CC3CC(CC(C3)C1)C2 | 101% (inactive)
15 | Nc1nccc(=S)[nH]1 | 104% (inactive)
16 | COc1cc(C(=O)N2CCN(C(=O)c3cc(OC)c(OCc4ccccc4)cc3N)CC2)c(N)cc1OCc1ccccc1 | 108% (inactive)
17 | C[C@@H]1CC2C3C[C@H](F)C4=CC(=O)C=C[C@]4(C)[C@@]3(F)[C@@H](O)C[C@]2(C)[C@@]1(O)C(=O)CO (stereo not given in full) | 91.8% (inactive)
18 | CCCCCn1ncc(-c2c(O)c(O)cc3c(O)c(-c4c(C)cc5c(-c6cnn(CCCCC)n6)c(O)c(O)cc5c4O)c(C)cc23)n1 | 22% (inactive)
19 | COc1ccc(NC(=O)COCCOCCNC[C@@H]2C(=O)O[C@H]3[C@H]2CC/C(COC(=O)OC/C2=C/CC[C@@]4(C)O[C@H]4[C@H]4OC(=O)[C@@H](CN(C)C)[C@@H]4CC2)=C\CC[C@@]2(C)O[C@@H]32)c(O)c1C(N)=O | 94.1% (inactive)
20 | Cc1cc(C)c(O)c(C(=O)CC(Br)C(=O)O)c1 (stereo not given) | 108% (inactive)
21 | COc1ccc(-c2[nH]c3ccccc3c2/C=C(\C#N)S(=O)(=O)c2ccccc2)cc1 | 30.3% (inactive)
22 | NC(=NCCCOc1ccc(F)cc1)Nc1ccc(Cl)c(Cl)c1 | 77% (inactive)
23 | O=C(N/N=C/c1ccccc1O)c1ccccc1O | 51.7% (inactive)
24 | NC(=S)NNC1CCCCC1 | 101% (inactive)
25 | CCN1CCN(Cc2ccc(NC(=O)Nc3cccc(-n4ccc5c(NC(=O)c6ccccc6)nccc54)c3)cc2C(F)(F)F)CC1 | 89.8% (inactive)
26 | CN(C)c1ccc(/C=c2\s/c(=C\C(=O)C(C)(C)C)[nH]c2=O)cc1 | 97.5% (inactive)

Tested on: U251 CNS
Test: as above
Settings: 10 µM unless noted

Row | Structure (SMILES) | growth
27 | CCCCC(=O)Nc1nc2ccc(SCCC)cc2s1 | 39.9% (inactive)
28 | CC(C)(C)C(=O)/C=c1/[nH]c(=O)/c(=C/c2ccccc2O)s1 | 27.8% (inactive)
29 | CC[C@@]1(O)C(=O)OCc2c1cc1n(c2=O)Cc2c-1nc1ccccc1c2/C=N/OC(C)(C)C | -37.4% (active)
30 | COc1ccc(OC)c(NCC(=O)n2nc(/C=C\c3ccc(O)c(OC)c3)cc2/C=C\c2ccc(O)c(OC)c2)c1 | 4.56% (active)
31 | O=C1OC(=O)C2C3CC(c4ccccc43)C12 (stereo not given) | 97.4% (inactive)
32 | COc1ccc2c(c1)OC(N)=C(C#N)C2c1ccc(F)cc1 (stereo not given) | 31.3% (inactive)
33 | S=C=NP1(N=C=S)=NP(N=C=S)(N=C=S)=NP(N=C=S)(N=C=S)=NP(N=C=S)(N=C=S)=N1 (stereo not given) | 94.7% (inactive)
34 | COc1cc(-c2nc(N)n(CC(=O)Nc3ccc(/C(C)=N\O)cc3)n2)cc(OC)c1OC | 85.8% (inactive)
35 | COc1cc2ncnc(Oc3ccc(NC(=O)Nc4ccc(CN5CCOCC5)c(C(F)(F)F)c4)c4ccccc34)c2cc1OC | 42.6% (inactive)
36 | COc1ccc(-c2c(C#N)cnc(N)c2-c2nc3cc(C)c(C)cc3[nH]2)cc1 | 1.05% (active)
37 | c1ccc(CNCCN(CCNCc2ccccn2)Cc2ccc3ccccc3c2)nc1 | 3.09% (active)
38 | C=C1C(=O)O[C@H]2[C@H]1CC/C(C(=O)Nc1ccc(OC)c(C(N)=O)c1O)=C\CC[C@@]1(C)O[C@@H]21 | 82.2% (inactive)
39 | Cc1ccc2oc(=O)cc(C3C(C#N)=C(N)Oc4c3ccc3ccccc43)c2c1 (stereo not given) | 82.8% (inactive)
40 | COc1ccc(-c2nn(-c3ccc(NC(=O)c4cc(C(F)(F)F)cc(C(F)(F)F)c4)cc3)cc2-c2ccncc2)cc1Cl | 52.7% (inactive)
41 | Cc1cccc(NCS(=O)(=O)O)c1 | 87.8% (inactive)
42 | O=C(O)c1ccccc1C(=O)c1ccc(I)cc1 | 102% (inactive)
43 | CC1(C)CC(=O)C2=C(C1)OC1=C(C(=O)CC(C)(C)C1)C2c1ccc(OCc2cn(-c3ccc(F)cc3F)nn2)cc1 | 91.7% (inactive)
44 | CC(C)(CCN=C(N)Nc1ccccn1)c1ccc(C(F)(F)F)cc1 | -17% (active)
45 | CC(=O)c1cc2c(c(O)c1C)C(=O)C(=O)c1c(O)cccc1-2 | -94.5% (active)
46 | O=C(Nc1ccc(F)cc1)Nc1ccc(Cl)c([N+](=O)[O-])c1 | 15.5% (inactive)

Row | Structure (SMILES) | growth
47 | C#C[C@H](O)/C=C/CCCCCCC#C[C@H](O)CC[C@@H](O)C#CCCCCCC/C=C/[C@@H](O)C#C | 89.3% (inactive)
48 | O=C(Nc1ccc(-n2cc(-c3ccncc3)c(-c3ccc(O)c(Cl)c3)n2)cc1)c1ccc(Cl)c(C(F)(F)F)c1 | 15.7% (inactive)
49 | Cc1nccc2c3ccc(OCc4cn(Cc5ccc(Br)cc5)nn4)cc3n(CCCc3ccccc3)c12 | 82.3% (inactive)
50 | NCC(=O)NS(=O)(=O)OC[C@H]1O[C@@H](n2cnc3c(N)ncnc32)[C@H](O)[C@@H]1O | -39.3% (active)
51 | C[C@H]1C=C(C[C@@H](O)CC#CC#CCCCCC[C@@H](O)[C@H]2CCC(=O)O2)C(=O)O1 | 99.4% (inactive)
52 | CN1CCN(C(=O)/C=C/c2ccc([N+](=O)[O-])o2)CC1 | 90% (inactive)
53 | OCc1cnccc1NC12CC3CC(CC(C3)C1)C2 | 98.9% (inactive)
54 | Nc1nccc(=S)[nH]1 | 102% (inactive)
55 | COc1cc(C(=O)N2CCN(C(=O)c3cc(OC)c(OCc4ccccc4)cc3N)CC2)c(N)cc1OCc1ccccc1 | 115% (inactive)
56 | C[C@@H]1CC2C3C[C@H](F)C4=CC(=O)C=C[C@]4(C)[C@@]3(F)[C@@H](O)C[C@]2(C)[C@@]1(O)C(=O)CO (stereo not given in full) | 105% (inactive)
57 | CCCCCn1ncc(-c2c(O)c(O)cc3c(O)c(-c4c(C)cc5c(-c6cnn(CCCCC)n6)c(O)c(O)cc5c4O)c(C)cc23)n1 | -33.3% (active)
58 | COc1ccc(NC(=O)COCCOCCNC[C@@H]2C(=O)O[C@H]3[C@H]2CC/C(COC(=O)OC/C2=C/CC[C@@]4(C)O[C@H]4[C@H]4OC(=O)[C@@H](CN(C)C)[C@@H]4CC2)=C\CC[C@@]2(C)O[C@@H]32)c(O)c1C(N)=O | 80.8% (inactive)
59 | Cc1cc(C)c(O)c(C(=O)CC(Br)C(=O)O)c1 (stereo not given) | 100% (inactive)
60 | COc1ccc(-c2[nH]c3ccccc3c2/C=C(\C#N)S(=O)(=O)c2ccccc2)cc1 | 24.2% (inactive)
61 | NC(=NCCCOc1ccc(F)cc1)Nc1ccc(Cl)c(Cl)c1 | 69.8% (inactive)
62 | O=C(N/N=C/c1ccccc1O)c1ccccc1O | 36.2% (inactive)
63 | NC(=S)NNC1CCCCC1 | 93.6% (inactive)
64 | CCN1CCN(Cc2ccc(NC(=O)Nc3cccc(-n4ccc5c(NC(=O)c6ccccc6)nccc54)c3)cc2C(F)(F)F)CC1 | 76.3% (inactive)
65 | CN(C)c1ccc(/C=c2\s/c(=C\C(=O)C(C)(C)C)[nH]c2=O)cc1 | 94.1% (inactive)
